The results in this text go back to the supplement of paper PMC6555819.

In this assay the test system is VDR:RXRa (NR concentration 270 nM, RXRa partner concentration 90 nM). As to the kind of experiment: PBM binding z-score (relative to random genomic background probes); higher = stronger binding; sequences stand for … in GC…GCGATTGACAGCGTAGAATGAAGG
The protocol:
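Protein-binding microarray (Agilent 4x180K custom design, double-stranded 60-nt probes: 5' GC cap, 34-nt variable region, 24-nt constant primer region; full probe sequence given). Purified or IVT nuclear receptor:RXRα heterodimers (3:1 NR:RXRα, mostly 270:90 nM) or homodimers were incubated for 1 h in PBS with 2% milk and no ligand, then detected with Alexa488 antibodies. Fluorescence from o1-orientation probes (~5 replicates averaged) was converted to z-scores against 500 random hg19 background probes. Variable regions are seed direct-repeat (DR0–DR5) sites, all their single-nucleotide variants and half-site ablations.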
In turn, ACTTACGGGTCAACGAGGTTATAGCTCGCGTATA came in with a PBM binding z-score of 7.8.

Take CCTAGAAGGCCAATCTGGGTCACTCAAGGCTTGA: the PBM binding z-score came to 1.39.

Consider CTCGAAACGTCGGTTGAGGTGAGTATACGGATAA, for which the PBM binding z-score is -0.213.

In the case of TCTAGTTGGTCAAATGTCACACACTCGAAATGCG, the PBM binding z-score worked out at 1.44.

CCGACTGGGGTATAAGGTTACCATAAGCCAGCCC yielded a PBM binding z-score of 0.219.

For the sequence AGTCAAAGTTCACTAGGTATCGTAAGATTCAGCT, the PBM binding z-score is 3.89.

For TATACAGGGTCCAAGGCCAGAGTACGAATGTCGA, the PBM binding z-score was found to be 0.821.

The sequence ACTATTAGTTGGGACGAGGGCAACCGATAGGTTG gave a PBM binding z-score of 0.564.

AATACAGGGTCATCGTAGGCCAAAGTACGCACAG: the PBM binding z-score turned out to be 5.62.

TCATATAGGTCATACAGGTGAAAGTCGGCATCTA had a PBM binding z-score of 5.01.

Sequence TCTATTAGTTGAATGGCAACCGACGAGTCCGTTT displayed a PBM binding z-score of 0.746.

Turning to GCTTGTAGATCAAGGTTAAGAATGACTAAGCTAA, the PBM binding z-score was 0.0818.

TCATAGAGGTAATACAGGTGAAAGTCGGCATCTA displayed a PBM binding z-score of 1.07.

Sequence CAGACTAGGTCAGGGCCAGTATAGGAGGAACGTT gave a PBM binding z-score of -0.0309.

CTCGAAAGGTCGGTTGTGGTGAGTATACGGATAA displayed a PBM binding z-score of 1.05.

For CCTAGTTGGTCAAGATCACACACGCTATAGGTAC, the PBM binding z-score was 0.862.

TCATATAGCTAAAAGGTGAAAGTCGGTGTGGTAA: the PBM binding z-score was 0.864.

With CCTGCTAGGTCAATGGTCAGCTAGAGCAGCTCGC, the PBM binding z-score came out at 0.675.

The sequence GCAACGAGGGCATTCGAGTTGATAGCATGGCGAT came in with a PBM binding z-score of 3.57.

In turn, CGCACTAGGTCAGAACAGGACAGTGAAGGATGAT had a PBM binding z-score of 0.776.

In turn, CCTACTGGGCCATTCAGAGCTCATTGATCATATG registered a PBM binding z-score of -0.707.

ACTAGCAGGCAAAGGGTCACTCAAGATTAGTCCG registered a PBM binding z-score of 2.98.

The sequence GCAGAAAGGTGAAACGCAGGTAACTCAGGGTGGC gave a PBM binding z-score of 0.145.

For GCTGCTAGGTCAGGTTGGTCAGCCAACGGGTACG, the PBM binding z-score is 0.447.

For CGTCCAAGGTCAATGCTAGGTCAGTTAAAGCATT, the PBM binding z-score turned out to be 5.01.

As for CCTACTGGGCCAGAGGTCATTGATTCCAATGCTC, the PBM binding z-score was 4.47.

GCTGCTTGGTCAGGTTGGTCAGCTAACGGGTACG had a PBM binding z-score of -0.35.

CGAACTAGGTCATACAGGACAGTGAATACATTGA displayed a PBM binding z-score of 3.99.

On to CGTCAAAGTTCAAATAAGGTAACGTAAAGCACGC, for which the PBM binding z-score amounted to 4.74.

ACAGACAGGTGAGTGAAGGTAACTGAGCTGGACG registered a PBM binding z-score of -0.202.

On to CGAACTAGGGCAGAACAGGACAGTGAAGGATGAT, for which the PBM binding z-score is -0.31.

As to CCTAGTTGGTCAAGGTCACACAGGCTATAGGTAC, the PBM binding z-score is 4.72.

For ATATGTTGGTTACATCCGGGTCATTCAGGCTATG, the PBM binding z-score was found to be 3.42.

On to ACTATTATTTGACTTAGGGCAACCGATACGACGC, for which the PBM binding z-score worked out at 0.993.

In the case of GGAACGCGGGCATTCGAGTTGATAGCATGGCGAT, the PBM binding z-score is -0.234.

On to CGGCAAAGTTCAAGGTAACGTAACAGAAAGCAGC, for which the PBM binding z-score came out at 3.52.

Regarding GGAACGAGGGCAAACTTGATAGCATCTGTCGACG, the PBM binding z-score stood at 1.42.

CCTGCTCGGTCATGGTCAGCTAATCTACAGTATG had a PBM binding z-score of -0.315.

As for ACGAGCAGGCCAAGTTTGGGTCACTCAAACAAAG, the PBM binding z-score came to 0.614.

With TAGCCTAGGTCAGATCGGGACAGTATACGCTATA, the PBM binding z-score turned out to be 1.23.
